Screening data deposited in PubChem by several laboratories.
Only some compounds are listed: those with a hit (about 2.1% of all), similar ones and a draw of the others.
PAX8 inh HTS = PAX8 transcriptional activity inhibition; inhibition, % at 12.6 µM; RMG-I TPO-luciferase reporter, SteadyGlo, 24 h; AID 652154; 360,000 tested, 1.2% active;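 active = mean replicate inhibition at least 60% with every replicate also reaching 60%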;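 note: luciferase light reporting Pax8 driven TPO promoter activity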
EWS-Fli block = blocks EWS/Fli oncoprotein-driven transcription | A673 NR0B1-luciferase reporter, viability-normalised | inhibition, % at 12.6 µM | 350,000 tested, 0.67% active | AID 651661;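 active = mean inhibition of at least 50% after viability correction, with every replicate also passing that limit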;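 note: firefly luciferase signal divided by Alamar Blue viability fluorescence both relative to DMSO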
CF NFkB block = inhibitors of cystic fibrosis induced NF-kB | KKLEB NF-kB-GFP reporter, PAF-induced, GFP fluorescence overnight | inhibition, % at 5 µM | 360,000 tested, 0.86% active;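 active = at least 50% inhibition at 5 µM, scaled per plate between neutral and stimulator controls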;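 note: PAF is a Pseudomonas aeruginosa culture filtrate used as stimulus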
HIF-2a block = blocks HIF-2a reporter activity; 786-0 RCC cells HIF-2a reporter, luciferase luminescence, overnight; inhibition, % at 18.8 µM; AID 624352; 360,000 tested, 0.72% active;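 active = inhibition of the luminescence signal of 40% or more relative to plate controls, in a single-dose primary screen at 18.75 µM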
KKLEB cytotox = reduces viability of KKLEB cystic fibrosis airway cells; activity change (cytotoxicity), % at 5 µM; KKLEB CF airway cells viability, ATPlite luminescence, overnight; stronger effect = lower value; cells stimulated with P. aeruginosa culture filtrate; AID 602141; 360,000 tested, 0.36% active;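 active = corrected activity change at or below -50% at 5 µM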
Each line names hits and unclear results; the compound was inactive in the other large screens; ! = repeats disagree.

COc1ccc2c3c(n(C)c2c1)[C@H](CO)N(C(=O)C1CC1)CC31CCN(Cc2cccc(F)c2)CC1	PAX8 inh HTS 70 (no result: CF NFkB block, HIF-2a block, KKLEB cytotox)
COc1ccc(C(=O)Nc2ccc3[nH]c(-c4cccc(OC)c4)cc(=O)c3c2)cc1	EWS-Fli block 57, CF NFkB block 50
C[C@@H]1CCCCO[C@@H](CN(C)C(=O)Cc2ccccc2)[C@H](C)CN([C@@H](C)CO)C(=O)c2cc(NC(=O)Nc3ccc(C(F)(F)F)cc3)ccc2O1	PAX8 inh HTS 71 (no result: CF NFkB block, HIF-2a block, KKLEB cytotox)
O=C(Nc1cc(F)ccc1F)N[C@H]1CC[C@H](CCn2cc(C3CC3)nn2)O[C@@H]1CO	none (no result: CF NFkB block, HIF-2a block, KKLEB cytotox)
CCOc1cc2c3c(c1)C(C)=CC(C)(C)N3C(=O)C2=O	none
CN1C(=O)c2cc(NC(=O)C3CCOCC3)ccc2OC[C@@H]2O[C@@H](CC(=O)NC3CCCC3)CC[C@@H]21	none (no result: CF NFkB block, HIF-2a block, KKLEB cytotox)
O=C(CSc1nnc(-c2cccs2)n1CC1CCCO1)N1CCCC1 (stereo unspecified)	none
C[C@H]1CCCCO[C@@H](CN(C)Cc2ccncc2)[C@@H](C)CN([C@@H](C)CO)C(=O)c2cc(NC(=O)Nc3ccc(C(F)(F)F)cc3)ccc2O1	PAX8 inh HTS 81 (no result: CF NFkB block, HIF-2a block, KKLEB cytotox)
O=C1CN(S(=O)(=O)Cc2ccccc2)C[C@@H]2[C@H](c3ccc(C#Cc4ccccc4)cc3)[C@@H](CO)N12	none (no result: PAX8 inh HTS, CF NFkB block, HIF-2a block, KKLEB cytotox)
COCC(=O)N1CCCCN2[C@H](C1)[C@@H](c1ccc(-c3ccc(C)cc3)cc1)[C@@H]2CO	PAX8 inh HTS 115 (no result: CF NFkB block, HIF-2a block, KKLEB cytotox)
C[C@@H]1CCCCO[C@@H](CN(C)C(=O)c2ccccc2)[C@@H](C)CN([C@H](C)CO)C(=O)c2cc(NC(=O)Nc3ccc(C(F)(F)F)cc3)ccc2O1	none (no result: CF NFkB block, HIF-2a block, KKLEB cytotox)
Cc1cc(C(=O)Nc2cc(C(F)(F)F)ccc2N2CCOCC2)no1	none (no result: EWS-Fli block)
CCC(=O)N1CC2(C1)CN(C(=O)CN1CCOCC1)[C@H](CO)c1[nH]c3cc(OC)ccc3c12	none (no result: PAX8 inh HTS, CF NFkB block, HIF-2a block, KKLEB cytotox)
Oc1c(CNc2ccccc2)cc(COCc2ccccc2)c2cccnc12	none
O=C(Nc1ccc(F)cc1)N[C@@H]1CC[C@H](CCNS(=O)(=O)c2cccc(Cl)c2)O[C@@H]1CO	none (no result: CF NFkB block, HIF-2a block, KKLEB cytotox)
C[C@@H]1CCCCO[C@H](CN(C)C(=O)c2ccccc2)[C@H](C)CN([C@@H](C)CO)C(=O)c2cc(NC(=O)Nc3ccc(C(F)(F)F)cc3)ccc2O1	PAX8 inh HTS 87 (no result: CF NFkB block, HIF-2a block, KKLEB cytotox)
C[C@@H]1CN([C@@H](C)CO)C(=O)c2cccc(NC(=O)C3CCCCC3)c2O[C@H]1CN(C)S(=O)(=O)c1ccccc1	none (no result: CF NFkB block, HIF-2a block, KKLEB cytotox)
COc1ccc(NS(=O)(=O)c2ccc(N3CCCC3)c(NC(=S)Nc3ccc(SC(F)F)cc3)c2)cc1	PAX8 inh HTS 101.4
COc1cccc(-c2ccc(C3[C@@H]4CN(C(=O)C5CCC5)C[C@H]3N4)cc2)c1 (stereo partly specified)	none (no result: PAX8 inh HTS, CF NFkB block, HIF-2a block, KKLEB cytotox)
C[C@@H]1C[C@H]2[C@@H]3CCC4=CC(=O)C=C[C@]4(C)[C@@]3(F)[C@@H](O)C[C@]2(C)[C@@]1(O)C(=O)COP(=O)(O)O	CF NFkB block 67
CO[C@H]1CN(C)C(=O)c2ccc(NC(=O)C3CC3)cc2OC[C@@H](C)N(Cc2ccc(F)cc2)C[C@H]1C	none (no result: CF NFkB block, HIF-2a block, KKLEB cytotox)
COc1ccc(NC(=O)N(C)C[C@@H]2Oc3ccc(NC(=O)c4ccncc4)cc3C(=O)N([C@@H](C)CO)C[C@H]2C)cc1	none (no result: CF NFkB block, HIF-2a block, KKLEB cytotox)
C[C@H](CO)N1C[C@H](C)[C@H](CN(C)S(=O)(=O)c2ccc(Cl)cc2)Oc2ccc(NC(=O)Nc3ccc(F)cc3)cc2C1=O	none (no result: CF NFkB block, HIF-2a block, KKLEB cytotox)
COc1ccccc1NC(=O)N1C[C@@H]2N[C@H](C1)C2c1ccc(-c2cccc(C#N)c2)cc1 (stereo partly specified)	EWS-Fli block 53! (no result: CF NFkB block, HIF-2a block, KKLEB cytotox)
O=C(NC1CCCCC1)N1C[C@@H]2N[C@H](C1)C2c1ccc(-c2ccc(F)cc2)cc1 (stereo partly specified)	PAX8 inh HTS 105! (no result: CF NFkB block, HIF-2a block, KKLEB cytotox)
O=C(C[C@@H]1CC[C@@H]2[C@H](COC[C@H](O)CN2CC2CCCC2)O1)NCC1CC1	none (no result: EWS-Fli block, CF NFkB block, HIF-2a block, KKLEB cytotox)
COc1cc2c(cc1OC)C(C)N(C(=O)c1c(C)noc1C)CC2 (stereo unspecified)	none
O=C(O)c1ccccc1NS(=O)(=O)c1cccc2cccnc12	none (no result: PAX8 inh HTS, EWS-Fli block)
COc1ccc(NC(=O)N2C[C@@H]3N[C@H](C2)[C@@H]3c2ccc(-c3ccc(OC)cc3)cc2)cc1	PAX8 inh HTS 93 (no result: CF NFkB block, HIF-2a block, KKLEB cytotox)
COc1cc(C(=O)c2nccc3cc(OC)c(OC)cc23)c([N+](=O)[O-])cc1OC	CF NFkB block 86
CCN(CC)CCCNC(=S)N1CCN(c2nc(-c3ccc(F)cc3)cs2)CC1	EWS-Fli block 61
CC1(c2ccccc2)O[C@@H]2C[C@H]3[C@@H]4CCC5=CC(=O)C=C[C@]5(C)[C@@]4(F)[C@@H](O)C[C@]3(C)[C@]2(C(=O)CO)O1 (stereo partly specified)	CF NFkB block 72
CC(=O)c1cc(C#N)c(SCCC(C)C)nc1C	none (no result: PAX8 inh HTS)
NC(=O)[C@H]1CC2(CC(c3cccc(NC(=O)COc4ccc(Cl)cc4)c3)=NO2)CN1C(=O)C(c1ccccc1)c1ccccc1 (stereo partly specified)	PAX8 inh HTS 89
Cc1cc(C(=O)COC(=O)C2=NNC(=O)CC2)c(C)n1-c1ccccc1	none (no result: PAX8 inh HTS)
Cc1ccc(-c2ccc([C@H]3[C@H](CO)N4CCCCN(C(=O)c5ccc(F)cc5)C[C@@H]34)cc2)cc1	none (no result: CF NFkB block, HIF-2a block, KKLEB cytotox)
CO[C@H]1CC[C@H]2CCOc3ccc(C#N)cc3C(=O)N(C)C[C@@H](OC)[C@H](C)C(=O)N(C)C[C@H]1O2	none (no result: CF NFkB block, HIF-2a block, KKLEB cytotox)
O=C(c1cccs1)c1no[n+]([O-])c1C(=O)c1cccs1	CF NFkB block 93, HIF-2a block 63, KKLEB cytotox -94 (no result: PAX8 inh HTS, EWS-Fli block)
CN(C)c1ccc(NC(=S)c2ccccn2)cc1	PAX8 inh HTS inconclusive, EWS-Fli block 86, HIF-2a block 54, KKLEB cytotox -55
O=C(C[C@@H]1CC[C@H]2[C@@H](COC[C@@H](O)CN2C(=O)Cc2ccccc2)O1)NC1CCC1	none (no result: CF NFkB block, HIF-2a block, KKLEB cytotox)
N#C[C@H]1[C@H](c2ccc(C#CC3CCCC3)cc2)[C@@H](CO)N1C(=O)Nc1ccc(F)cc1	PAX8 inh HTS 88 (no result: CF NFkB block, HIF-2a block, KKLEB cytotox)
C[C@H]1CN([C@@H](C)CO)C(=O)c2c(c3ccccc3n2C)-c2ccccc2CO[C@@H]1CN(C)C(=O)CCC(F)(F)F	PAX8 inh HTS 64.5 (no result: CF NFkB block, HIF-2a block, KKLEB cytotox)
COc1ccc(CN(C)C[C@@H]2Oc3ccc(NC(=O)NC(C)C)cc3C(=O)N([C@H](C)CO)C[C@H]2C)cc1	none (no result: EWS-Fli block, CF NFkB block, HIF-2a block, KKLEB cytotox)
